Laboratory results as given in PubChem BioAssay.
The source made the active and inactive calls. Unless noted, the rule behind the calls is not given here.

Columns and labels:
[1] = anti-His antibody binders, primary screen, artefact control for SMM control protein annotation, biochemical, small-molecule microarray, 635 nm fluorescence (AID 1128); conditions: anti-His Alexa647 antibody binding, higher = more signal;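 note: score merges feature fluorescence with signal-to-noise for each printed compound spot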
[2] = test system: Human papillomavirus type 1a E7 protein (residues 1-88); assay: HPV1a E7 small-molecule binders, primary screen, biochemical, small-molecule microarray, residues 1-88, 635 nm (AID 1129); conditions: small-molecule microarray binding, fluorescence 635 nm; higher = more signal
[3] = biological target: Focal adhesion kinase 1 (Homo sapiens) (UniProt Q05397); assay: small-molecule microarray binders of FAK, primary screen, biochemical, 635/667 nm fluorescence, BSA, DTT (AID 1130); conditions: PTK2 binding, 635 nm fluorescence, higher = more signal;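 note: composite of spot emission at 667 nm and signal to noise over triplicate slides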
Focal adhesion kinase 1 (Homo sapiens), sequence (Q05397 whole entry, looked up): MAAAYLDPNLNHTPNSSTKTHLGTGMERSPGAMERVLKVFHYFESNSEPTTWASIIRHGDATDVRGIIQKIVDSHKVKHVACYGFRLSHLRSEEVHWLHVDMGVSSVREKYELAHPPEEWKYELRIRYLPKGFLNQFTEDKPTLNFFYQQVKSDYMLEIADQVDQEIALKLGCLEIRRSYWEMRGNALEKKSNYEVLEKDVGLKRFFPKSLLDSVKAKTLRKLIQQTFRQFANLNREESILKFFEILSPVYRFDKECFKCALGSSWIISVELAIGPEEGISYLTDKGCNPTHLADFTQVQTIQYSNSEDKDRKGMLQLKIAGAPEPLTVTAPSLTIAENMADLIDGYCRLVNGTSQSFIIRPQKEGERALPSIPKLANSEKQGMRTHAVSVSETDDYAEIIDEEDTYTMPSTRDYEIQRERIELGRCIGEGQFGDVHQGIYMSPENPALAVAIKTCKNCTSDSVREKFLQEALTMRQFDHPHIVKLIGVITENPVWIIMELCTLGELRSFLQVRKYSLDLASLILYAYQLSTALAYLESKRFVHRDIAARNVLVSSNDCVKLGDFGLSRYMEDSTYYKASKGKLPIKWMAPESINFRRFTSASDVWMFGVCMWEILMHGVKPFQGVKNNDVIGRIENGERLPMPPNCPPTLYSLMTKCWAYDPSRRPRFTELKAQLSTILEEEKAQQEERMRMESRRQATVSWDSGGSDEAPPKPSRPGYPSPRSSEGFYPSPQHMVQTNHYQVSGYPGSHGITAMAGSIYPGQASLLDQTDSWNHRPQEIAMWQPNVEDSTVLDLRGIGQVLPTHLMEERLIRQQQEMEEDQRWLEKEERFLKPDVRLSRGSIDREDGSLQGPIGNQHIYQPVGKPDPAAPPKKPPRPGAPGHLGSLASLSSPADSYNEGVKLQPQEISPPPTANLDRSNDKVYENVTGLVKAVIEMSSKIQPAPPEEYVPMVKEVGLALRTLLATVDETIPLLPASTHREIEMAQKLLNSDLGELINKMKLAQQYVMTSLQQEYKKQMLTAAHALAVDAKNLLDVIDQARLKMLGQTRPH

[4] = test system: Fibrinogen (Alexa647-labelled); assay: fibrinogen binders on compound microarrays, profiling panel, artefact control for SMM control-protein annotation, biochemical, small-molecule microarray, 635/667 nm fluorescence (AID 1131); conditions: fibrinogen-A647 binding fluorescence, higher = more signal;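 note: z-score merges 667 nm fluorescence with per-spot signal-to-noise over triplicate slides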
[5] = biological target: Follistatin (Homo sapiens) (UniProt P19883); assay: follistatin binders on small-molecule microarrays, primary screen, biochemical, small-molecule microarray, 635/667 nm fluorescence (AID 1132); conditions: FST binding, 635 nm fluorescence, higher = more signal
Follistatin (Homo sapiens), sequence (P19883 whole entry, looked up): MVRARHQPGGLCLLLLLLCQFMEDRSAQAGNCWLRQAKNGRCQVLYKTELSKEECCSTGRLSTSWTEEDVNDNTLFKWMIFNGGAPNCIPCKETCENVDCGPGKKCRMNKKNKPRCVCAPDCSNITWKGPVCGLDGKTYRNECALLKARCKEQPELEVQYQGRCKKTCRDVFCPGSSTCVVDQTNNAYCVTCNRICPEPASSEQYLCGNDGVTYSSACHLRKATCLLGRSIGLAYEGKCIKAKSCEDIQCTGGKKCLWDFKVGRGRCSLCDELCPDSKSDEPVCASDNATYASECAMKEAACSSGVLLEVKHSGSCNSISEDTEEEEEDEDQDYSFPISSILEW

[6] = biological target: Fibroblast growth factor 2 (Homo sapiens) (UniProt P09038); assay: FGF2 binders on small-molecule microarrays, primary screen, biochemical, small-molecule microarray, 635/667 nm fluorescence (AID 1133); conditions: small-molecule microarray binding, FGF2, fluorescence 635/667; higher = more signal
Fibroblast growth factor 2 (Homo sapiens), sequence (P09038 whole entry, looked up): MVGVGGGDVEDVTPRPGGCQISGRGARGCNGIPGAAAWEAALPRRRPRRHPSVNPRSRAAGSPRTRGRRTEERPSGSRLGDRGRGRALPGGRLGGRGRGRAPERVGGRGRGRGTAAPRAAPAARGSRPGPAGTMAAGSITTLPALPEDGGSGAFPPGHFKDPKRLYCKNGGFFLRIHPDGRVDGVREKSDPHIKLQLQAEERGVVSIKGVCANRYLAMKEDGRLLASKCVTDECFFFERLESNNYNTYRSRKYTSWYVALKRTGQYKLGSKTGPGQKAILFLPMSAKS

[7] = mitochondrial membrane potential change in A549 cells, profiling panel, cell-based, JC-1 fluorescence, basal, 24 h, 100 nL (AID 1138); conditions: higher = more signal;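 note: A549 lung adenocarcinoma cells under basal conditions with no added stimulus; test concentration not given here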
[8] = test system: Lefty1; assay: Lefty1 binders on small-molecule microarrays, primary screen, biochemical, small-molecule microarray, 635/667 nm fluorescence (AID 1139); conditions: small-molecule microarray binding, fluorescence 635/667; higher = more signal
[9] = test system: wheat germ agglutinin (Triticum aestivum), Alexa647-labelled; assay: wheat germ agglutinin binders on compound microarrays, profiling panel, artefact control for SMM control-protein annotation, biochemical, small-molecule microarray, 635/667 nm fluorescence (AID 1140); conditions: WGA-A647 binding, 635 nm fluorescence, higher = more signal;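 note: score merges 667 nm feature emission with signal to noise over triplicate slides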
[10] = biological target: Luciferin 4-monooxygenase (Photinus pyralis) (UniProt P08659); assay: firefly luciferase enzyme inhibitors, primary screen, biochemical, luminescence, purified enzyme, 2006 set (AID 1141); conditions: SteadyGlo luminescence, 30 min, higher = more signal, called active from +8 up or from −8 down;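 note: cell-free assay with purified firefly luciferase at 100 ng per well in PBS; test concentration not given here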
Luciferin 4-monooxygenase (Photinus pyralis), sequence (P08659 whole entry, looked up): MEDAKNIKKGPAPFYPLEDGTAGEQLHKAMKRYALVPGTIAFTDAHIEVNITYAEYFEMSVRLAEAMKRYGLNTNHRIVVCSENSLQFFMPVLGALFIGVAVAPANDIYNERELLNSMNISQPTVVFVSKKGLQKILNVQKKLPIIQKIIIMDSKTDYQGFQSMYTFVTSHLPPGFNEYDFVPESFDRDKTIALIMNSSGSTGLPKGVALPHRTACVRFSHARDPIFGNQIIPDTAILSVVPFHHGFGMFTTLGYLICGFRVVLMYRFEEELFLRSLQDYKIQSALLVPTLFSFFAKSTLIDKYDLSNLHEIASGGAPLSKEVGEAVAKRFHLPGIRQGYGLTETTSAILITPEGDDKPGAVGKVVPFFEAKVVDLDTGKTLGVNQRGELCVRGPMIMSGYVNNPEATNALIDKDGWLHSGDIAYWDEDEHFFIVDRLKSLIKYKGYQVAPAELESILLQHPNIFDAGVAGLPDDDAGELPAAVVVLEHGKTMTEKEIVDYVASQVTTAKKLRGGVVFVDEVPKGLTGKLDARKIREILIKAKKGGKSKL

[11] = test system: Wnt5a (protein binding on small-molecule microarray); assay: Wnt5a binders on small-molecule microarray, primary screen, biophysical, 635/667 nm fluorescence (AID 1142); conditions: 635 nm fluorescence, higher = more signal;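 note: fluorescence read at 667 nm with signal to noise per printed feature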
[12] = cell viability in Huh7 cells, primary screen, cytotoxicity control for HCV replication inhibitor project, CellTiter-Glo luminescence, basal, 48 h (AID 1143); conditions: Huh7 HCV replicon, higher = more signal, called active from +8 up or from −8 down;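 note: Huh7 hepatoma cells carrying a hepatitis C replication reporter with no stimulus; test concentration not given here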
[13] = P. aeruginosa biofilm formation inhibitors, primary screen, PAO1 strain, BacTiter-Glo luminescence, LB-PBS (AID 1144); conditions: 12 h, higher = more signal
[14] = CREB reporter modulators without forskolin, primary screen, cell-based, PC12, CRE-LacZ reporter, unstimulated (AID 1145); conditions: no forskolin, luminescence, 4.5 h, higher = more signal, called active from +8 up or from −8 down
[15] = CREB reporter modulators under forskolin, primary screen, cell-based, PC12, CRE-LacZ reporter, forskolin-stimulated (AID 1146); conditions: luminescence, 4.5 h, higher = more signal, called active from +8 up or from −8 down;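 note: PC12 cells with 6xCRE LacZ reporter stimulated by forskolin 10 µM; beta-galactosidase reporter signal reflecting CREB driven transcription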
[16] = biological target: Streptavidin (Streptomyces avidinii) (UniProt P22629); assay: streptavidin binders on small-molecule microarray, primary screen, artefact control for SMM compound annotation, biophysical, 635/667 nm fluorescence (AID 1147); conditions: streptavidin binding, higher = more signal;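 note: signal reflects streptavidin binding to arrayed compounds as a control protein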
Streptavidin (Streptomyces avidinii), sequence (P22629 whole entry, looked up): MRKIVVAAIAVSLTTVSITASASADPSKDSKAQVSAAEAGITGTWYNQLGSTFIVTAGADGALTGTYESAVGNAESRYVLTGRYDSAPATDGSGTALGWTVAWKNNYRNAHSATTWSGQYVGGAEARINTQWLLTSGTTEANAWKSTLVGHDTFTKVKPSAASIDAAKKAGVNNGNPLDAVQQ

[17] = small-molecule binders of probe aInhba, primary screen, biochemical, small-molecule microarray, 635/667 nm fluorescence (AID 1148); conditions: higher = more signal;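 note: score merges 667nm spot fluorescence with signal-to-noise for antibody binding to printed compounds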
[18] = biological target: Torsin-1A (Homo sapiens) (UniProt O14656); assay: torsin A binders from cell lysate, primary screen, small-molecule microarray, wild-type, 635/667 nm (AID 1149); conditions: COS7 hTOR1A-WT lysate, 635 nm fluorescence, higher = more signal
Torsin-1A (Homo sapiens), sequence (O14656 whole entry, looked up): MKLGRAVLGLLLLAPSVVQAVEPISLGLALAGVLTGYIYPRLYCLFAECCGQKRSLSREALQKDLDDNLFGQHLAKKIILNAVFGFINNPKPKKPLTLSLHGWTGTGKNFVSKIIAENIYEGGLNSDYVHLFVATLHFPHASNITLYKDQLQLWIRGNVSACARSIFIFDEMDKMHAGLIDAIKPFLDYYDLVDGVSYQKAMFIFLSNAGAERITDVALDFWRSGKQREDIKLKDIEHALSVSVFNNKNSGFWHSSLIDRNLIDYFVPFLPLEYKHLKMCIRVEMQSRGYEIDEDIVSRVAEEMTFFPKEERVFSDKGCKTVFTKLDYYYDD

[19] = biological target: Torsin-1A (Homo sapiens) (UniProt O14656); assay: small-molecule binders of mutant TOR1A in lysate, primary screen, cell lysate, small-molecule microarray, COS7 lysate, 635/667 nm fluorescence (AID 1150); conditions: COS7 hTOR1A mutant lysate, 635 nm fluorescence, higher = more signal;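 note: score pools 667 nm emission and signal to noise measuring lysate protein binding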
[20] = test system: Sonic hedgehog protein (Shh); assay: small-molecule binders of Shh protein, primary screen, biochemical, small-molecule microarray, 635/667 nm fluorescence (AID 1151); conditions: small-molecule microarray binding, 635 nm fluorescence; higher = more signal;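 note: Shh protein binding to compounds spotted on small-molecule microarray slides; score combines spot fluorescence intensity with signal-to-noise across triplicate slides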

SMILES | composite z-score [1] | composite z-score [2] | composite z-score [3] | composite z-score [4] | composite z-score [5] | composite z-score [6] | z-score [7] | composite z-score [8] | composite z-score [9] | z-score [10] | composite z-score [11] | z-score [12] | z-score [13] | z-score [14] | z-score [15] | composite z-score [16] | composite z-score [17] | composite z-score [18] | composite z-score [19] | composite z-score [20]
CCCCNC(=O)c1ccc(C#C[Si](C(C)C)(C(C)C)C(C)C)c(OC(C)=O)c1 | 0.823 | 1.13 | 0.124 | 0.598 | 1.15 | 0.883 | -2.05 | 1.01 | 1.08 | 0.683 (inactive) | 0.268 | -0.915 (inactive) | -0.084 (inactive) | 0.223 (inactive) | 0.184 (inactive) | 1.04 | -0.187 | 0.598 | 0.216 | 1.74
CC(C)(C)OC(=O)CC[C@]1(C(=O)N2CCCCC2)COC(c2ccc(OCCCO)cc2)=N1 | 2.11 | 1.23 | 0.857 | 1 | 0.778 | -0.0857 | -0.29 | 0.197 | 1.12 | -0.3 (inactive) | 0.784 | -2.07 (inactive) | -0.984 (inactive) | -0.837 (inactive) | 0.238 (inactive) | 1.36 | 0.127 | 0.655 | 0.967 | -0.65
C=CCC(OC(C)=O)[C@@H]1[C@@H](N(Cc2cccc3ccccc23)C(=O)c2ccc(-c3ccccc3)cc2)c2cc(OCCCO)ccc2N1C(=O)c1ccc(-c2ccccc2)cc1 (stereo not given in full) | -0.811 | 0.488 | -0.132 | -0.123 | 0.353 | -0.0952 | 0.758 | 0.0683 | 0.204 | -0.0873 (inactive) | 0.09 | 0.457 (inactive) | -0.1 (inactive) | 0.367 (inactive) | 0.859 (inactive) | 0.361 | 0.114 | 0.162 | 0.0809 | 0.286
COc1ccc(C(O)C2C=CC3C(=O)N(c4ccccc4)C(=O)C3N2Nc2ccccc2)cc1 (stereo not given) | 0.85 | 1.08 | 0.72 | 1.01 | 0.955 | 0.0088 | 0.204 | 0.817 | 1.1 | -0.182 (inactive) | 0.256 | -0.0351 (inactive) | -0.0851 (inactive) | 0.426 (inactive) | -0.356 (inactive) | 0.571 | 0.105 | -0.109 | 0.692 | 0.393
CC(C)N1CC=CC23O[C@@H]4/C=C\CCCOC(=O)C4[C@H]2C(=O)N(CCCCCCO)[C@@H]3C1=O (stereo not given in full) | 1.3 | -0.808 | 0.0835 | -1.38 | -1.04 | -1.2 | 1.49 | -0.934 | -0.724 | -1.88 (inactive) | -0.0379 | 0.0722 (inactive) | -0.0303 (inactive) | -0.48 (inactive) | -1.02 (inactive) | -1.13 | -0.205 | -0.14 | 0.55 | -0.0836
COCCOC(=O)N1C(=O)[C@@]2(c3cc(C#CC4(O)CCCCCC4)ccc31)[C@H](c1ccc(OCCO)cc1)N1[C@H](c3ccccc3)[C@H](c3ccccc3)OC(=O)[C@H]1[C@@H]2C(=O)Nc1nc2ccccc2s1 | 1.08 | 1.13 | 0.2 | 0.688 | 1.27 | 1.65 | -2.33 | 1.38 | 0.708 | -2.55 (inactive) | 0.544 | -1.39 (inactive) | 0.3 (inactive) | -0.337 (inactive) | 0.138 (inactive) | 0.945 | 0.134 | 0.494 | 0.734 | 1.84
CCCNC(=O)[C@@]1(Sc2ccc(C)cc2)CC(=O)N(C(C)C)[C@@H]1c1ccc(CO)cc1I | -0.139 | -0.435 | -0.288 | -0.678 | -1.21 | -1.5 | 0.794 | -1.96 | -0.831 | -0.121 (inactive) | -0.272 | -1.07 (inactive) | 0.767 (inactive) | -0.412 (inactive) | 0.892 (inactive) | -1 | -0.186 | 0.0671 | 0.157 | -0.42
COCCCNC(=O)[C@@]1(c2ccc([N+](=O)[O-])cc2)CC(=O)N(C(C)C)[C@@H]1c1ccc(CO)cc1 | -0.92 | -0.085 | 0.756 | -0.779 | 0.559 | 0.352 | 0.296 | -0.0938 | 0.174 | -0.985 (inactive) | 0.0039 | 0.433 (inactive) | 0.797 (inactive) | 0.495 (inactive) | 0.0212 (inactive) | -0.934 | 0.315 | 0.722 | 1.05 | 0.0776
[N-]=[N+]=Nc1ccccc1C[C@]1(C(=O)NCc2ccccc2)COC(c2ccc(OCCCO)cc2)=N1 | 1.39 | 1.2 | 0.467 | 0.963 | 1.16 | 0.17 | 1.85 | 0.556 | 1.14 | -5.16 (inactive) | 0.607 | -4.89 (inactive) | 0.106 (inactive) | 0.101 (inactive) | -1.31 (inactive) | 1.01 | -0.104 | 0.413 | 0.932 | 0.153
